Values joined by “and” are separate entries in the source; they are usually repeats but may differ in a detail not shown here. Equal values may be shown once. Results filed as inconclusive are left out. Where a call stands in place of a potency, no number is given. A structure can be active in one record and inactive in another. Active and inactive are the calls of the source. Calls follow the shape of the full dose curve.
Potency is read from the fitted curve at half-maximal effect.

The nature of the assay: qHTS assay to identify small molecule agonists of the progesterone receptor (PR) signaling pathway - cell viability counter screen (AID 1346799). Also: nearly all actives have a fitted effect of over 45% in size. The following applies: PR-UAS-bla HEK293T viability, CellTiter-Glo luminescence, 16 h; series mostly up to 92.4 µM. The text has this: National Center for Advancing Translational Sciences [NCATS]
NIH Chemical Genomics Center [NCGC]
U.S. Environmental Protection Agency [EPA]
National Institutes of Environmental Health Sciences [NIEHS]
National Toxicology Program [NTP]
U.S. Food and Drug Administration [FDA]
Progesterone receptor (PR), a nuclear hormone receptor, plays an important role in development, metabolic homeostasis and reproduction. It is activated by the steroid hormone progesterone. Endocrine disrupting chemicals (EDCs) and their interactions with steroid hormone receptors like PR causes disruption of normal endocrine function. To identify the compounds that stimulate PR signaling, a PR-UAS-bla GripTite cell line i.e. PR-UAS-bla HEK293T (Invitrogen, Carlsbad, CA, USA) containing a beta-lactamase reporter gene under the control of an UAS response element was used to screen Tox21 10K compound library. The cytotoxicity of the Tox21 compound library against the PR-bla cell line was tested in parallel by measuring the cell viability using CellTiter-Glo assay in the same wells.
Tox21 Assay Protocol Summary:
PR-UAS-bla HEK293T cells were dispensed at 3,000 cells/5 uL of assay medium containing 2% charcoal stripped FBS per well into black wall/clear-bottom 1536-well plates using a Multidrop Combi (ThermoFisher Scientific, Waltham, MA) dispenser. After the assay plates were incubated at a 37C and 5% CO2 for 6 hr, 23 nL of compounds dissolved in DMSO, positive controls or DMSO only was transferred to the assay plate by a Pintool station (Kalypsys, San Diego, CA). The plates were incubated at 37C and 5% CO2 for 16 hr. Then 1 uL of LiveBLAzer B/G FRET substrate was added using a Flying Reagent Dispenser (FRD, Aurora Discovery, San Diego, CA), the plates were incubated at room temperature for 2 hours, and fluorescence intensity was measured by an Envision plate reader (PerkinElmer, Shelton, CT). For cell viability readout that measures cytotoxicity, 4 uL/well of CellTiter-Glo reagent was added into the assay plates using a FRD. After 30 min incubation at room temperature, the luminescence intensity in the plates was measured using a ViewLux (PerkinElmer) plate reader.
Consider `CCOCCOCCO`, for which the Potency entry was “inactive”. For `C[C@]12CCC(=O)C=C1CC[C@@H]1[C@@H]2C(=O)C[C@@]2(C)[C@H]1CC[C@]2(O)C(=O)CO`, the Potency result was “inactive”. As to `c1cc(N(CC2CO2)CC2CO2)ccc1OCC1CO1` (stereo not given), the Potency entry is “inactive”. Consider `S=C(NC1CCCCC1)NC1CCCCC1`, for which the Potency was 7.7 µM (active).

Regarding `C=CC(C)(CCC=C(C)C)OC(C)=O` (stereo not given), the Potency result was “inactive”. On to `O=C=Nc1ccc(Cc2ccc(N=C=O)cc2)cc1`, for which the Potency result was “inactive”. Next, `C=C(C)C(=O)OCCOC(=O)C(=C)C`: “inactive”; `CC(C)CC(C)(O)C#CC(C)(O)CC(C)C` (stereo not given): “inactive”. The same measure for `Nc1ccc(S(=O)(=O)Nc2cnc3ccccc3n2)cc1`: “inactive”; for `Cn1cnc([N+](=O)[O-])c1Sc1ncnc2nc[nH]c12`: 3.83 µM (active) and inactive; for `c1ccncc1`: “inactive”. The same measure for `CCC(C)c1ccccc1O` (stereo not given): “inactive”; for `CC(C)OC=O`: “inactive”; for `OCCO`: “inactive”. For the compound `NNc1ccc(C(=O)O)cc1`, the Potency entry was “inactive”. The same measure for `O=C(c1ccccc1)c1ccccc1O`: “inactive”; for `O=CCc1ccccc1`: “inactive”; for `CCC(C)OC(=O)c1ccc(O)cc1` (stereo not given): “inactive”.

For the compound `CN(C)c1nc(N(C)C)nc(N(C)C)n1`, the Potency entry is “inactive”. For `COc1ccc(C(=O)CC(=O)c2ccc(C(C)(C)C)cc2)cc1`, the Potency entry is “inactive”. For the compound `CC(C)OB(OC(C)C)OC(C)C`, the Potency entry is “inactive”.

With `CCCCCCCCCCCO`, the Potency result was “inactive”. Next, `CC(CCC(=O)O)(c1ccc(O)cc1)c1ccc(O)cc1`: “inactive”; `CC(=O)c1ccccn1`: “inactive”.

Take `O=CCCCC=O`: the Potency entry is “inactive”.

Turning to `COC(=O)Nc1nc2ccc(S(=O)c3ccccc3)cc2[nH]1` (stereo not given), the Potency entry is “inactive”. Next, `c1cc(-c2ccncc2)ccn1`: “inactive”; `c1ccc2sc(SSN3CCOCC3)nc2c1`: “inactive”. In the case of `OC(CCl)CCl`, the Potency result was “inactive”.

For `CC(=O)C1(C)CC2=C(CCCC2(C)C)CC1C` (stereo not given), the Potency entry was “inactive”. Next, `c1ccc2cc(Nc3ccc(Nc4ccc5ccccc5c4)cc3)ccc2c1`: “inactive”. Take `C[Si](C)(C)O[Si](C)(C)C`: the Potency entry was “inactive”. On to `CN(C)CCN(Cc1cccs1)c1ccccn1`, for which the Potency entry is “inactive”.

As for `COc1c(Cl)c(Cl)c(Cl)c(Cl)c1Cl`, the Potency result is “inactive”.

As for `Cc1c(C(N)=O)cc([N+](=O)[O-])cc1[N+](=O)[O-]`, the Potency result was “inactive”. The same measure for `CN(C)CCC=C1c2ccccc2CCc2ccccc21`: 54.5 µM (active) and 15.4 µM (active) and 16.8 µM (active); for `c1ccc2c(c1)c1cccc3ccc4cccc2c4c31`: “inactive”.

Regarding `CCC(C)(O)CCCC(C)C` (stereo not given), the Potency entry is “inactive”.

As to `Cc1ccc(C)c(O)c1C`, the Potency result is “inactive”. Consider `Cc1[nH]c(=O)c(C#N)cc1-c1ccncc1`, for which the Potency is 2.73 µM (active) and inactive.

The values are drawn from PubChem BioAssay (Tox21).
